Out of some 320,000 compounds screened, about 2,100 (0.66%) were called active. Another 53% or so got no clear call; they are omitted. The call rests on the fitted dose curve; in most records, active means well fitted inhibition curve with a large enough effect in the signal ratio, with a control signal flat (not every such curve was filed as active); inconclusive means small, poorly fitted or top-dose-only effect, or effect the other way, or a change in a side signal; inactive means flat fitted curve, though single readings scatter; the % refers to the signal ratio. The sample as a whole holds a higher share of actives than the screen did.
Experiment: qHTS Assay for Lipid Storage Modulators in Drosophila S3 Cells;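 on cell number change: cells counted by Cell Tracker Red CMTPX staining in the red channel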; on lipid storage change, negative = inhibition: on the % scale 0 is the no-effect control and ±100 the full control effect
Conditions: BODIPY lipid droplet fluorescence, 18-24 h, cells fed with added oleic acid; cell number change: measured here: cell count max response; series mostly up to 46.1 µM; lipid storage change, negative = inhibition: at the top concentration
Procedure, shortened: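 Drosophila S3 cells loaded with oleic acid (400 uM, as added) and compounds at several concentrations; lipid droplets imaged by 488-nm laser-scanning cytometry, 500–530 nm intensity and object ratio to cell channel. Percent activity normalized to 20 uM Triacsin C.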
Potency means the concentration at half of the fitted maximal effect.

Q: Which “lipid storage change, negative = inhibition” value does the source give for `CCOC(=O)C(NC(=O)Nc1ccc(O)cc1)(c1ccccc1)C(F)(F)F` (centres undefined) here?
A: The value was 2.59% (inactive).

Q: And the cell number change?
A: The cell number change was 14.8%.

Q: Which “lipid storage change, negative = inhibition” value does the source give for `Cc1nc([N+](=O)[O-])c(C(=O)OCc2cccc(Br)c2)n1C` here?
A: The value was 7.28% (inactive).

Q: What about the cell number change of the same compound?
A: Its cell number change is -13.6%.

Q: Which results are given for `COc1ccccc1CN1CC(C(=O)NCc2cc(C(C)C)no2)CCC1=O` (centres undefined)?
A: lipid storage change, negative = inhibition: -15.9% (inactive); cell number change: 1.05%

Q: Which “outcome” value does the source give for `COc1ccccc1NC(=O)c1cccc2c(Br)cccc12` here?
A: Its value is “inactive”.

Q: And the cell number change?
A: The cell number change was -20.6%.

Q: Which “lipid storage change, negative = inhibition” value does the source give for `COc1cccc(C2/C(=C(\O)c3c(C)nc4c(C)cccn34)C(=O)C(=O)N2CCCN(C)C)c1` (centres undefined) here?
A: The value was 6.42% (inactive).

Q: And the cell number change?
A: Its cell number change is -2.27%.

Q: For `Cc1cc(C)c(S(=O)(=O)NCCCn2ccnc2)cc1C`, which “lipid storage change, negative = inhibition” value is on record?
A: Its value is 10.5% (inactive).

Q: What about the cell number change of the same compound?
A: The cell number change was 4.74%.

Q: What does the source list for `CCCCNC(=O)C1CCN(Cc2ccc(OCc3ccccc3)cc2)CC1`?
A: lipid storage change, negative = inhibition: -3.1% (inactive); cell number change: -13%

Q: Which “outcome” value does the source give for `O=C(CCOc1ccccc1)Nc1ccnn1C1CCN(C(=O)CCC(F)(F)F)CC1` here?
A: Its value is “inactive”.

Q: Which Potency does the source give for `CS(=O)(=O)c1ccc2nc(NC(=O)Nc3cccc(Cl)c3)sc2c1` here?
A: The Potency was 16.4 µM (active).

Q: What about the cell number change of the same compound?
A: Its cell number change is 10.2%.

Q: Which “lipid storage change, negative = inhibition” value does the source give for `COc1ccc(OCCCCOc2ccccc2Cl)cc1` here?
A: The value was -0.0266% (inactive).

Q: What about the cell number change of the same compound?
A: The cell number change was 0.395%.

Q: With `Cc1ccc(Cc2cnc(NC(=O)C3CCCO3)s2)cc1` (centres undefined) as the compound, how does the Potency read?
A: The Potency was 2.06 µM (active).

Q: What about the cell number change of the same compound?
A: The cell number change was 15.9%.

Q: With `Cc1nn(-c2ccccc2)c(Cl)c1/C=C1/C(=N)N2N=C(C(C)C)SC2=NC1=O` as the compound, how does the “outcome” value read?
A: The value was “inactive”.

Q: And the cell number change?
A: The cell number change was 10.8%.

Q: For `Cc1cc(C)c(Nc2ncnc(N)n2)c(C)c1`, which “lipid storage change, negative = inhibition” value is on record?
A: Its value is 6.89% (inactive).

Q: And the cell number change?
A: The cell number change was -1.29%.

Q: Which results are given for `CC1(OC(=O)CCc2ccccc2)C(=O)C=C2C=C(c3ccc(C#N)cc3)N(C3CCCCC3)C=C2C1=O` (centres undefined)?
A: lipid storage change, negative = inhibition: 0.672% (inactive); cell number change: 20.5%

Q: For `Cc1ccc(NS(=O)(=O)c2cccc(C(=O)NCC(c3ccco3)N3CCCC3)c2)cc1` (centres undefined), which “lipid storage change, negative = inhibition” value is on record?
A: The value was 9.46% (inactive).

Q: And the cell number change?
A: The cell number change was -2.68%.

Q: For `CC(OC(=O)Cc1c(F)cccc1Cl)C(=O)NC1CCCCC1C` (centres undefined), which Potency is on record?
A: The Potency was 16.4 µM (active).

Q: And the cell number change?
A: The cell number change was -24.1%.

Q: Which results are given for `COc1ccc(-n2nc3c(c2NC(=O)CBr)CSC3)cc1`?
A: lipid storage change, negative = inhibition: -5.01% (inactive); cell number change: 13.3%

Q: With `Cc1n[nH]c(C)c1C(=O)CC1(O)C(=O)N(CCc2ccccc2)c2ccc(Br)cc21` (centres undefined) as the compound, how does the “outcome” value read?
A: The value was “inactive”.

Q: And the cell number change?
A: The cell number change was 12.8%.

Q: With `CCN(CC)S(=O)(=O)c1ccc(OC)c(NC(=O)C2CC(=O)N(c3ccc4c(c3)OCCO4)C2)c1` (centres undefined) as the compound, how does the “outcome” value read?
A: Its value is “inactive”.

Q: And the cell number change?
A: The cell number change was -25.9%.

Q: Which “lipid storage change, negative = inhibition” value does the source give for `CCOc1ccc2nc(CN3CCN(Cc4ccsc4)C(CCO)C3)ccc2c1` (centres undefined) here?
A: The value was -13.8% (inactive).

Q: What about the cell number change of the same compound?
A: Its cell number change is 3.37%.

Q: For `CC(=O)N/N=C(\C)CC(=O)Nc1cccc(C(F)(F)F)c1`, which “lipid storage change, negative = inhibition” value is on record?
A: Its value is -3.97% (inactive).

Q: And the cell number change?
A: The cell number change was 5.44%.

Q: Which Potency does the source give for `CN1CCCN(C(=O)c2c(F)cccc2Cl)CC1` here?
A: The Potency was 1.64 µM (active).

Q: What about the cell number change of the same compound?
A: The cell number change was -3.31%.

Q: What does the source list for `O=C(O)c1cc(N=Nc2c(O)ccc3ccccc23)cc(C(=O)O)c1`?
A: lipid storage change, negative = inhibition: -24.9% (inactive); cell number change: 0.308%

Q: For `CCc1ccc(NC(=O)C2=CC(c3cccs3)=NS(=O)(=O)N2C)cc1`, which Potency is on record?
A: The Potency was 20.6 µM (active).

Q: Which “outcome” value does the source give for `C[C@H]1CN=C2N(CCNC(=O)CCC3CCCCC3)[C@H](Cc3ccc(O)cc3)CN21` here?
A: Its value is “inactive”.

Q: What about the cell number change of the same compound?
A: The cell number change was -4.68%.

Q: Which “lipid storage change, negative = inhibition” value does the source give for `CC(c1ccccc1)n1c(CCCO)nc2ccccc21` (centres undefined) here?
A: Its value is 0.218% (inactive).

Q: What about the cell number change of the same compound?
A: Its cell number change is -13.2%.

Q: For `CCCCC1CCC(c2nc(-c3cccnc3)no2)CC1` (centres undefined), which “lipid storage change, negative = inhibition” value is on record?
A: Its value is 16.5% (inactive).

Q: What about the cell number change of the same compound?
A: Its cell number change is -3.76%.

Q: For `CC(=O)CC(=O)Nc1cccc2c1CCCC2`, which Potency is on record?
A: The Potency was 0.58 µM (active).

Q: And the cell number change?
A: The cell number change was 2.07%.

Q: Which results are given for `O=C(O)CC(C(=O)Nc1ccc(Cl)c(Cl)c1)C1CCCO1` (centres undefined)?
A: Potency: 20.6 µM (active); cell number change: 12.1%

Q: For `O=C(Nc1nc(-c2cccs2)cs1)C1=COCCO1`, which “outcome” value is on record?
A: The value was “inactive”.

Q: And the cell number change?
A: The cell number change was -0.427%.

Q: What does the source list for `Cc1nc2ccc(NS(=O)(=O)c3ccccc3F)cc2s1`?
A: lipid storage change, negative = inhibition: 12.6% (inactive); cell number change: 3.06%

Q: What does the source list for `Nc1ncc2c(n1)CCN(c1ccc([N+](=O)[O-])cc1)C2`?
A: Potency: 23.1 µM (active); cell number change: -20.7%

Q: For `Cc1ccc(S(=O)(=O)Nc2cccc(-c3ccc4nncn4n3)c2)cc1`, which lipid storage change, negative = inhibition is on record?
A: Its lipid storage change, negative = inhibition is -0.542% [at 0.0737 µM] (inactive).

Q: For `CCC(Sc1nc2ccccc2o1)C(=O)O` (centres undefined), which “lipid storage change, negative = inhibition” value is on record?
A: Its value is 1.03% (inactive).

Q: What about the cell number change of the same compound?
A: The cell number change was 11.5%.

Q: Which “lipid storage change, negative = inhibition” value does the source give for `Fc1cccc(COc2ccccc2CNc2ccccc2)c1` here?
A: The value was -3.76% (inactive).

Q: What about the cell number change of the same compound?
A: Its cell number change is -10%.

Q: With `Cc1cc(NS(=O)(=O)c2c(C)[nH]c(=O)[nH]c2=O)ccc1Br` as the compound, how does the “lipid storage change, negative = inhibition” value read?
A: The value was 7.03% (inactive).

Q: Which “lipid storage change, negative = inhibition” value does the source give for `COc1cccc(/C=N/NC(N)=S)c1OS(=O)(=O)c1ccccc1` here?
A: The value was -5.43% (inactive).

Q: And the cell number change?
A: The cell number change was -16.4%.

Q: With `Cc1ccc(-n2nc3c(c2NC(=O)CC(C)C)CS(=O)C3)cc1` (centres undefined) as the compound, how does the “lipid storage change, negative = inhibition” value read?
A: Its value is 12.5% (inactive).

Q: What about the cell number change of the same compound?
A: The cell number change was -3.89%.

Q: For `COc1ccccc1C(=O)NC(=O)COC(=O)c1oc2ccccc2c1C`, which “outcome” value is on record?
A: Its value is “inactive”.

Q: And the cell number change?
A: The cell number change was 20%.

Q: Which results are given for `O=C(CSc1nccc(=O)[nH]1)Nc1ccc(N2CCOCC2)cc1`?
A: lipid storage change, negative = inhibition: 10.1% (inactive); cell number change: 4.96%

Q: With `Cc1ccccc1C(=O)NC1CCN(Cc2nnnn2C(C)(C)C)CC1` as the compound, how does the “lipid storage change, negative = inhibition” value read?
A: The value was 4.79% (inactive).

Q: Which “lipid storage change, negative = inhibition” value does the source give for `Cc1c(C)c2ccc(OC(C)C(=O)N3C[C@H]4C[C@@H](C3)c3cccc(=O)n3C4)c(C)c2oc1=O` (some centres undefined) here?
A: Its value is -2.98% (inactive).

Q: What about the cell number change of the same compound?
A: Its cell number change is 10.4%.

Q: Which “lipid storage change, negative = inhibition” value does the source give for `CCC(CC)C(=O)NCCc1ccc(S(N)(=O)=O)cc1` here?
A: The value was 0.195% (inactive).

Q: And the cell number change?
A: Its cell number change is -8.96%.

Q: With `Cc1ccc(-c2ccc(S(=O)(=O)NCc3ccco3)cc2)cc1` as the compound, how does the “lipid storage change, negative = inhibition” value read?
A: Its value is 12.3% (inactive).

Q: And the cell number change?
A: The cell number change was 2.5%.

Q: With `O=C(Nc1ccc(Br)cc1)C1CCCN(C2=NS(=O)(=O)c3ccccc32)C1` (centres undefined) as the compound, how does the “lipid storage change, negative = inhibition” value read?
A: Its value is 7.4% (inactive).

Q: What about the cell number change of the same compound?
A: The cell number change was 0.774%.

Q: For `CCN1CCN(c2nc3sc4c(c3c(=O)n2-c2ccc(OC)cc2)CCCCC4)CC1`, which “lipid storage change, negative = inhibition” value is on record?
A: The value was -2.33% (inactive).

Q: What about the cell number change of the same compound?
A: Its cell number change is -9.24%.

Q: Which “outcome” value does the source give for `CCCC1CC(CCc2ccccc2)OS(=O)(=O)N1` (centres undefined) here?
A: Its value is “inactive”.

Q: And the cell number change?
A: The cell number change was 22.3%.

From PubChem BioAssay AID2685 (National Center for Advancing Translational Sciences (NCATS), 2010)
